Source: PubChem BioAssay (National Center for Advancing Translational Sciences (NCATS))
Compounds with a hit are over-represented: about 6.9% of the library has one in this group of screens.
Giardia kill – Giardia lamblia killing; Giardia lamblia trophozoite viability; activity change, % at 7.66 µM, hits read low; actives 0.15% (n = 340,000); AID 540267; in the data active = activity change below about -80%; inconclusive = between about -30% and that limit;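 also: parasites exposed to compound for two days anaerobically before the ATP read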
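Each well holds 100 Giardia trophozoites and compound. After two days (48 hrs) at 37 deg C in anaerobic conditions, ATP is quantified by luminescence.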
IL1B secr inh – blocks inflammasome-driven IL-1 beta release; activity change, % at 57.5 µM; THP-1 LPS/ATP IL-1B secretion, AlphaLISA, 16 h; hits give low values; actives 4.7% (n = 360,000); in the data active = activity change below about -50%; inconclusive = mostly about -30% to -49%
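Secreted IL-1B measured by AlphaLISA bead assay after 16 h compound exposure of THP-1 cells; compounds (final up to 57.5 uM) added 1 h before LPS (250 ng/mL) and ATP (1.25 mM) stimulation; lower signal means less secretion.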
Vif-APOBEC3G blk – inhibitors of Vif-APOBEC3G interaction; actives 0.076% (n = 410,000); HeLa A3G-eYFP + Vif (tagged APOBEC3G with the HIV-1 protein that degrades it), YFP fluorescence, overnight; Potency, µM (titrated, usually from 46.1 µM), most hits filed as inhibitors; AID 602310; also: nearly all actives have a fitted effect of over 60% in size
Target sequence (Q9HC16 whole entry, looked up): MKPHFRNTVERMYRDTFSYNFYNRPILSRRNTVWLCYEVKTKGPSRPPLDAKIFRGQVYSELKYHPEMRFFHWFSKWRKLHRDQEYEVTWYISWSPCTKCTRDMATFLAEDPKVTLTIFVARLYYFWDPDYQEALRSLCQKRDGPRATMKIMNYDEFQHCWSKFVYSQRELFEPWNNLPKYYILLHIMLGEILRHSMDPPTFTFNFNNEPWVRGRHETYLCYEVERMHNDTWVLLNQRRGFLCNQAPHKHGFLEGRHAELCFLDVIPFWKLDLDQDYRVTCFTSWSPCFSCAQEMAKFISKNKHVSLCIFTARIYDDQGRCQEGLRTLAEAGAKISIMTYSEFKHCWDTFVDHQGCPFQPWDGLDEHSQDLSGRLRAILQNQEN
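HeLa cells stably expressing Vif and C-terminally eYFP-tagged A3G, seeded overnight at 37 deg C, then exposed to compound by pintool overnight at 37 deg C. Rise in yellow fluorescence (Ex 488/Em 500-530, Acumen) marks blocked Vif-driven A3G degradation.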
MCF10A rereplic – inducers of DNA re-replication in MCF 10A breast cells; MCF 10A DNA re-replication, Hoechst nuclear intensity, 48 h; AID 624296; Potency, µM (doses to about 46.1 µM), most hits filed as activators; actives 2.9% (n = 350,000); also: nearly all actives have a fitted effect of over 50% in size
Vif-APOBEC3F blk – inhibitors of Vif-A3F interaction; HeLa A3F-eYFP + Vif (tagged APOBEC3F with the HIV-1 protein that degrades it), YFP fluorescence increase; Potency, µM (series often up to 46.1 µM); actives 0.2% (n = 390,000); AID 602313; also: nearly all actives have a fitted effect of over 65% in size
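HeLa cells stably expressing Vif plus C-terminally eYFP-tagged A3F were seeded, incubated overnight at 37 deg C, dosed with compound, incubated overnight again at 37 deg C. Yellow fluorescence (Ex 488/Em 500-530) reported blocked Vif-mediated A3F-eYFP degradation.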
SW480 rereplic – induces DNA re-replication in SW480 colon adenocarcinoma cells. SW480 DNA re-replication, Hoechst DNA content imaging, 48 h. Potency, µM (doses to about 46.1 µM), usual class: activators. actives 1.8% (n = 340,000). AID 624297; also: nearly all actives have a fitted effect of over 55% in size
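First, 250 cells per well were seeded. Next, compound or vehicle (23 nL) was pinned in, plates sat 48 hr at 37 C. Finally Hoechst was added for 40 min before fluorescence scanning.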
Of the large screens only hits and unclear results are named; the others gave an inactive call. Unless noted, calls follow the shape of the dose curve; as a rule, active = well fitted curve in the direction sought with a large enough effect; inconclusive = small, poorly fitted or top-dose-only effect, or another doubt; inactive = no such curve, though single readings can be large; an effect the other way counts as inactive or inconclusive.

Cc1cc(C)c2sc(NC(=O)C3=COCCO3)nc2c1	IL1B secr inh -58.3
Cc1ccccc1OCc1nc(-c2ccc(NC(=O)c3ccco3)cc2)no1	MCF10A rereplic inconclusive
O=C(Nc1ccc(F)c(F)c1)c1ccc(=O)n(Cc2ccc(F)cc2)c1	none (no result: Giardia kill, IL1B secr inh, MCF10A rereplic, SW480 rereplic)
Cc1cccc(CSC2=CS(=O)(=O)c3ccccc3N2)c1	none
COc1ccc(Cl)cc1NC(=O)CSc1nnc2[nH]c(=O)cc(-c3ccccc3)n12	none (no result: Giardia kill, IL1B secr inh, MCF10A rereplic, SW480 rereplic)
CC1(COc2ccc(CC3SC(=O)NC3=O)cc2)CCCCC1 (centres undefined)	MCF10A rereplic inconclusive (no result: Giardia kill, IL1B secr inh, Vif-APOBEC3G blk, Vif-APOBEC3F blk)
CN(Cc1ccc(Br)cc1)CC(O)COc1cccc(Br)c1 (centres undefined)	IL1B secr inh -93, MCF10A rereplic inconclusive
Cc1cc(NC(=O)CSc2nnc(-c3ccccc3)c(-c3ccccc3)n2)no1	Vif-APOBEC3G blk inconclusive, MCF10A rereplic 12µM, SW480 rereplic 3.7µM
CN(C)CCNC(=O)C(=O)Nc1ccc2c(c1)N(S(=O)(=O)c1cccs1)CCC2	Vif-APOBEC3G blk inconclusive, MCF10A rereplic inconclusive, Vif-APOBEC3F blk inconclusive, SW480 rereplic 18µM
O=C(CSc1nc2c([nH]c3ccccc32)c(=O)n1-c1ccc(F)cc1)NC1CCCCC1	Vif-APOBEC3G blk inconclusive (no result: Giardia kill, IL1B secr inh, MCF10A rereplic, SW480 rereplic)
Cc1c(C(=O)O)sc2nc(/C=C/c3cccc(F)c3)[nH]c(=O)c12	MCF10A rereplic 18µM
Cc1ccc(C(=O)n2c(N)nc3ccccc32)cc1	Giardia kill -81
COC(=O)C1=C(C)NC(C)=C(C(=O)OCC(C)C)C1c1ccccc1[N+](=O)[O-] (centres undefined)	IL1B secr inh -65.0, MCF10A rereplic 26.6µM, SW480 rereplic inconclusive
O=c1ccc(-c2ccccc2)nn1Cc1ccccc1F	IL1B secr inh -62
CCCS(=O)(=O)Nc1cccc(-c2ccc3nnc(C)n3n2)c1	Vif-APOBEC3F blk inconclusive, SW480 rereplic 18.4µM
O=CC1=C(c2ccccc2)Oc2ccccc2O1	IL1B secr inh -102, MCF10A rereplic inconclusive, SW480 rereplic inconclusive
CNC(=O)COc1ccc(Nc2nnc(-c3ccc(C)c(S(=O)(=O)NC(C)(C)C)c3)c3ccccc23)cc1	none (no result: Giardia kill, IL1B secr inh, MCF10A rereplic, SW480 rereplic)
CC[C@]12c3[nH]c4cc(-c5ccco5)ccc4c3CCN1C(=O)[C@@H](CC(=O)NCc1ccco1)C[C@@H]2C(=O)N1CCN(C(=O)C2CC2)CC1	none
COc1ccc(C(=O)NNC(=O)c2ccc3ccccc3n2)cc1	IL1B secr inh -98.2, Vif-APOBEC3G blk inconclusive, MCF10A rereplic inconclusive, SW480 rereplic inconclusive
CCOC(=O)c1ccc(N2C(=O)c3[nH]nc(-c4ccccc4)c3C2c2ccc(CC)cc2)cc1 (centres undefined)	Vif-APOBEC3G blk inconclusive (no result: Giardia kill, IL1B secr inh, MCF10A rereplic, SW480 rereplic)
COc1ccc(OCC(=O)NCC2(N3CCN(C)CC3)CCCCC2)cc1	none (no result: Giardia kill, IL1B secr inh, MCF10A rereplic, SW480 rereplic)
COc1ccc(C)cc1NC(=O)Cn1cc(S(=O)(=O)Cc2ccccc2Cl)c2ccccc21	none (no result: Giardia kill, IL1B secr inh, MCF10A rereplic, SW480 rereplic)
CC(=O)NC(c1cccc([N+](=O)[O-])c1)c1c(OC(C)=O)ccc2ccccc12 (centres undefined)	MCF10A rereplic inconclusive
COc1cccc(N2CCN(C(=O)c3cn(Cc4ccccc4)nc3-c3cccnc3)CC2)c1	Giardia kill inconclusive, MCF10A rereplic 5.2µM, SW480 rereplic 4.1µM
O=C(COc1ccc(S(=O)(=O)NC2CCCCC2)cc1Cl)NCc1ccc2c(c1)OCO2	none
CCOc1ccc(NC(=O)Cn2cc(C(=O)c3ccc(F)cc3)c(=O)c3cc4c(cc32)OCCO4)cc1	none (no result: Giardia kill, IL1B secr inh, MCF10A rereplic, SW480 rereplic)
C/C=C/c1ccc(OCCCCOc2ccc(OC)cc2)c(OC)c1	none
CCNC(=O)N1CCN(CCCC(c2ccc(F)cc2)c2ccc(F)cc2)CC1	MCF10A rereplic inconclusive
NC(=O)N/N=C/c1ccc([N+](=O)[O-])o1	Giardia kill inconclusive, SW480 rereplic inconclusive
CS(=O)(=O)N1CCCC(C(=O)NCCc2ccccc2)C1 (centres undefined)	MCF10A rereplic inconclusive, SW480 rereplic 16µM
Cc1ccc(Sc2c(C)nn(C(=O)c3ccc(Cl)cc3)c2C)cc1	none (no result: Giardia kill, IL1B secr inh, MCF10A rereplic, SW480 rereplic)
COc1cc(/C=C2\SC(=Nc3ccc(O)cc3)NC2=O)cc(OC)c1OC	Vif-APOBEC3G blk inconclusive, MCF10A rereplic inconclusive, SW480 rereplic 3.3µM
CCOC(=O)c1cc(-c2ccccc2)n(CC(=O)Nc2ccc(CC)cc2)c1C	none (no result: Giardia kill, IL1B secr inh, MCF10A rereplic, SW480 rereplic)
Cc1ccc(-c2ccc(=O)n(CC(=O)N3CCN(c4cccc(C)c4)C(C)C3)n2)cc1 (centres undefined)	IL1B secr inh -61
COc1ccc(OC)c(CCNC(=O)CS(=O)(=O)Cc2nc(-c3ccccc3Cl)oc2C)c1	IL1B secr inh -52
O=C1CN(c2nc(-c3cccs3)nc3sc4c(c23)CCCC4)CCN1	IL1B secr inh -93.6, MCF10A rereplic inconclusive
NC(=S)NN=C(c1ccc(Br)cc1)C1CC1	IL1B secr inh -76
CCN(Cc1ccccc1)C(c1cc2cc(C)cc(C)c2[nH]c1=O)c1nnnn1CCOC (centres undefined)	IL1B secr inh -52
COc1ccccc1NC(=O)c1ccccc1NC(=O)c1ccccc1C(=O)O	none
COc1cccc(CNC(=O)c2cc(=O)[nH]c3ccc(S(=O)(=O)N4CCCC4)cc23)c1	none (no result: Giardia kill, IL1B secr inh, MCF10A rereplic, SW480 rereplic)
O=C(Nc1nc2ccc(F)cc2s1)C1=COCCO1	none
Cc1[nH]n(-c2ccccc2)c(=O)c1N=Nc1c(O)cc(S(=O)(=O)N(C)C)c2ccccc12	SW480 rereplic 5.8µM
COc1cc2c(cc1OC)C(C)N(C(C)=O)CC2 (centres undefined)	SW480 rereplic inconclusive
COc1cccc(CNC(=O)C(=O)NCC(c2ccc3c(c2)OCO3)N2CCOCC2)c1 (centres undefined)	none (no result: Giardia kill, IL1B secr inh, MCF10A rereplic, SW480 rereplic)
O=C(NCc1ccc(Cl)cc1)C1CCCN(c2ncnc3onc(-c4ccc(F)cc4)c23)C1 (centres undefined)	none (no result: Giardia kill, IL1B secr inh, MCF10A rereplic, SW480 rereplic)
O=C(Nc1ccccc1C(=O)Nc1ccccn1)c1cccc([N+](=O)[O-])c1	MCF10A rereplic 3.7µM
COc1c(C)cccc1C(=O)Nc1ccc(-c2nc3ccccc3s2)c(Cl)c1	none (no result: Giardia kill, IL1B secr inh, MCF10A rereplic, SW480 rereplic)
Cn1c2ccccc2c(=O)c2cc(C#CC3=CCCCC3)ccc21	MCF10A rereplic inconclusive, SW480 rereplic inconclusive
O=C(C1CCN(S(=O)(=O)c2cc(Cl)ccc2Cl)CC1)N1CCOCC1	IL1B secr inh -57
CC(=O)Nc1ccc(-c2ccnc3c2CC(C)(C(=O)Nc2cccc(C(F)(F)F)c2)O3)cc1 (centres undefined)	IL1B secr inh -62 (no result: Giardia kill, MCF10A rereplic, Vif-APOBEC3F blk, SW480 rereplic)
Cc1ccc(NC(=O)Cn2c(-c3cncs3)nc3ccccc32)c(Br)c1	none (no result: Giardia kill, IL1B secr inh, MCF10A rereplic, SW480 rereplic)
Cc1cccc2cc3c(NC(=O)c4ccccn4)nn(C)c3nc12	MCF10A rereplic 8.2µM, SW480 rereplic inconclusive
O=c1c2ccccc2[nH]c2ccc(O)cc12	IL1B secr inh -71, SW480 rereplic 23µM
CC(=O)NC(c1cc(Cl)c2cccnc2c1O)C1CC1 (centres undefined)	Vif-APOBEC3G blk 5.01µM, MCF10A rereplic inconclusive, Vif-APOBEC3F blk inconclusive, SW480 rereplic 1.3µM (no result: IL1B secr inh)
OCC1(Cc2ccc(Cl)cc2)CCN(Cc2ccc(Oc3ncccn3)cc2)CC1	IL1B secr inh -90, MCF10A rereplic inconclusive
COc1ccccc1/C=C1\SC(=S)N(CCC(=O)N2CCCCC2CCO)C1=O (centres undefined)	IL1B secr inh inconclusive, MCF10A rereplic inconclusive
CCCCCSc1nc2sc3c(c2c(=O)n1-c1ccc(OC)cc1)CCN(C(C)=O)C3	none (no result: Giardia kill, IL1B secr inh, MCF10A rereplic, SW480 rereplic)
CCOC(=O)c1cccc(NC(=O)c2ccc3c(c2)OCO3)c1	IL1B secr inh -85
O=C(c1ccc(Cl)cc1)C(Cn1cncn1)C(Sc1ccccc1)c1ccccc1 (centres undefined)	IL1B secr inh -61, MCF10A rereplic inconclusive, SW480 rereplic inconclusive
